{"source": "PubChem BioAssay (Tox21)", "note": "A number with no mark means an inactive call. Active and inactive are the calls of the source. Calls follow the shape of the dose curve; as a rule, active = well fitted curve in the direction sought with a large enough effect in the repeat runs; inconclusive = weak or mixed curves; inactive = flat fitted curve, though single readings scatter. % is scaled to controls: 0 for no effect and ±100 for the full control effect."}
{"test": "qHTS assay to test for compound auto fluorescence at 590 nm (red) in HepG2 cell free culture (AID 720684)", "conditions": "cell-free medium autofluorescence, red 540/590 nm; series mostly up to 91.3 µM", "excerpt": "U.S. Tox21 Program National Center for Advancing Translational Sciences [NCATS] NIH Chemical Genomics Center [NCGC] U.S. Environmental Protection Agency [EPA] National Institutes of Environmental Health Sciences [NIEHS] National Toxicology Program [NTP] U.S. Food and Drug Administration [FDA] Tox21 Assay Overview: Compound auto fluorescence often interferes with screening of the compound library against various biological targets and signaling pathways. Some of these compounds may have fluorophoric properties. Such properties may interfere with the assay outputs resulting in false positives and/or negatives. To decrease such complications and ensure the compound activities are relevant in terms of biological response, the Tox21 10K compound library was screened for auto fluorescence. From the fluorophores used as reporter signals in our screening assays, the auto fluorescence equivalencies of compounds against three fluorophores have been evaluated: Triamterene, Fluorescein and Rose Bengal sodium for blue, green and red fluorescence, respectively. The fluorescence intensities were measured using Excitation/Emission wavelengths at 405/460nm, 485/535nm and 540/590nm for blue, green and red labels, respectively. This assay includes the red fluorescence data.\nTox21 Assay Protocol Summary: 5 uL of culture medium (MEM containing 10% FBS) per well was dispensed into black wall/clear bottom 1536-well plates using a Multidrop Combi Dispenser (ThermoFisher Scientific, Waltham, MA). After 23 nL compound or DMSO vehicle was transferred into assay plate by a pintool work station (Kalypsys, San Diego, CA), fluorescence intensities in the assay plates were measured by an Envision (PerkinElmer, Shelton, CT) plate reader using three labels for measuring blue, green and red fluorescence at […] 460, 535 and 590nm respectively."}
{"smiles": "COc1cc(C(=O)NC2CCN(C)CC2)ccc1Nc1ncc2c(n1)N(C1CCCC1)CC(F)(F)C(=O)N2C", "outcome": "inactive"}
{"smiles": "O=C(O)c1cccc(-c2noc(-c3ccccc3F)n2)c1", "outcome": "inactive"}
{"smiles": "C[C@@H](O[C@H]1OCCN(Cc2n[nH]c(=O)[nH]2)[C@H]1c1ccc(F)cc1)c1cc(C(F)(F)F)cc(C(F)(F)F)c1", "outcome": "inactive"}
{"smiles": "COc1cc(N)c(Cl)cc1C(=O)NC1CCN(CCCOc2ccc(F)cc2)CC1OC", "note": "(stereo not given)", "fluorescence, % of Rose Bengal": "-0.186% [at 18.6 µM]"}
{"smiles": "O=[N+]([O-])c1ccc(O/N=C/c2cc(Br)c(O)c(Br)c2)c([N+](=O)[O-])c1", "outcome": "inactive"}
{"smiles": "CCCCC(CC)COP(=O)(O)O", "note": "(stereo not given)", "outcome": "inactive"}
{"smiles": "C=C1c2cccc(O)c2C(O)=C2C(=O)[C@]3(O)C(O)=C(C(N)=O)C(=O)[C@@H](N(C)C)[C@@H]3[C@@H](O)[C@H]12", "fluorescence, % of Rose Bengal": "-0.515% [at 18.6 µM]"}
{"smiles": "OC(CCN1CCCC1)(c1ccccc1)C1CCCCC1", "note": "(stereo not given)", "fluorescence, % of Rose Bengal": "-0.161% [at 18.6 µM]"}
{"smiles": "O=C1NCCN1CCO", "outcome": "inactive"}
{"smiles": "CC/C=C1/OC(=O)c2ccccc21", "outcome": "inactive"}
{"smiles": "O=c1cc(-c2ccccc2)oc2cc(O)cc(O)c12", "outcome": "inactive"}
{"smiles": "NC(=O)c1ccncc1", "outcome": "inactive"}
{"smiles": "O=C1CCCCCCCCCCOCCCCO1", "outcome": "inactive"}
{"smiles": "O=C(O)CCC(=O)C(=O)O", "outcome": "inactive"}
{"smiles": "CC[N+](CC)(CCNC(=O)C(=O)NCC[N+](CC)(CC)Cc1ccccc1Cl)Cc1ccccc1Cl", "outcome": "inactive"}
{"smiles": "CCCCCCCCN", "outcome": "inactive"}
{"smiles": "C=Cc1ccc(S(=O)(=O)O)cc1", "outcome": "inactive"}
{"smiles": "C[C@]12CC[C@@H]3c4ccc(O)cc4CC[C@H]3[C@@H]1CC[C@@H]2OC(=O)CCC1CCCC1", "outcome": "inactive"}
{"smiles": "CCN(CC)CCNC(=O)COc1ccc(OC)cc1", "outcome": "inactive"}
{"smiles": "O=c1[nH]c2ccc(Cl)cc2o1", "outcome": "inactive"}
{"smiles": "Brc1cc2ccccc2c2ccccc12", "outcome": "inactive"}
{"smiles": "CCC=CC#N", "outcome": "inactive"}
{"smiles": "Oc1cccc(O)c1O", "outcome": "inactive"}
{"smiles": "FC(F)(F)c1ccccc1Cl", "outcome": "inactive"}
{"smiles": "O=C1c2ccccc2C(=O)N1CCc1noc(-c2ccc(CN3CCCCCC3)s2)n1", "outcome": "inactive"}
{"smiles": "Nc1nc2ccc([N+](=O)[O-])cc2s1", "outcome": "inactive"}
{"smiles": "CCC1NC(=O)c2cc(S(N)(=O)=O)c(Cl)cc2N1", "note": "(stereo not given)", "fluorescence, % of Rose Bengal": "-0.427% [at 18.6 µM]"}
{"smiles": "C=CCc1ccccc1OCC(O)CNC(C)C", "note": "(stereo not given)", "outcome": "inactive"}
{"smiles": "c1ccc2c(c1)CCc1ccccc1N2", "outcome": "inactive"}
{"smiles": "CCCCOc1ccc(OCCCN2CCOCC2)cc1", "fluorescence, % of Rose Bengal": "0.461% [at 18.6 µM]"}
{"smiles": "CC(C)(c1ccccc1)c1ccccc1", "outcome": "inactive"}
{"smiles": "O=C(O)C[C@H](NC(=O)OCc1ccccc1)C(=O)O", "outcome": "inactive"}
{"smiles": "Oc1cccc(Nc2ccccc2)c1", "outcome": "inactive"}
{"smiles": "C=C1CCC2CC1C2(C)C", "note": "(stereo not given)", "outcome": "inactive"}
{"smiles": "C=C(C)CCCC(C)CCO", "note": "(stereo not given)", "outcome": "inactive"}
{"smiles": "O=[N+]([O-])c1cc(C2CCCCC2)c(O)c([N+](=O)[O-])c1", "outcome": "inactive"}
{"smiles": "CC1(CN2CCC(n3c(=O)[nH]c4ccccc43)CC2)OCc2ccccc2-n2cccc21", "note": "(stereo not given)", "outcome": "inactive"}
{"smiles": "CCOC(=O)C1=C(C)NC(C)=C(C(=O)OC)C1c1cccc(Cl)c1Cl", "note": "(stereo not given)", "outcome": "inactive"}
{"smiles": "Cc1ccccc1S", "outcome": "inactive"}
{"smiles": "CCC(OCCCOC)OC(C)=O", "note": "(stereo not given)", "outcome": "inactive"}
